Data as given in PubChem BioAssay AID651598 (Sanford-Burnham Center for Chemical Genomics, 2012).
Several values for one entry are separate records, joined by “and”; a condition that tells them apart may be missing. Equal values may be shown once.

molecular target: Apelin receptor (Homo sapiens) (UniProt P35414); test: apelin receptor (APJ) antagonists, SAR follow-up, counter-screen for CXCR6 antagonist project, cell-based, beta-arrestin, DiscoveRx, panel, CHO-K1 (AID 651598); settings: CHO-K1 PathHunter beta-arrestin luminescence, antagonist mode; run 5, at 80 µM (top of the series)
Sequence (P35414 whole entry, looked up): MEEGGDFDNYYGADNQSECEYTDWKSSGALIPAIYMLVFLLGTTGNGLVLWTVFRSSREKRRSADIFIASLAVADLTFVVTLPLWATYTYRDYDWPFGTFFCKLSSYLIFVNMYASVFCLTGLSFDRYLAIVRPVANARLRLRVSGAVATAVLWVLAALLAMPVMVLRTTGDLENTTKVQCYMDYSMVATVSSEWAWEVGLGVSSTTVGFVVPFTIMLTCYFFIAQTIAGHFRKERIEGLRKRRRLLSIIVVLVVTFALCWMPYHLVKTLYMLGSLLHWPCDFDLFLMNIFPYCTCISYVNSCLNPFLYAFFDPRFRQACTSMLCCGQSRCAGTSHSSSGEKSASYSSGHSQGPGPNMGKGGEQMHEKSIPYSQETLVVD

| SMILES | inhibition |
| --- | --- |
| COc1cc(C(=O)NC2CC3CCCC(C2)N3CC(=O)Nc2ccccc2)cc(OC)c1OC (stereo not drawn) | 11% and 14.6% and 16% |
| COc1cc(C(=O)NC2CC3CCC(C2)N3CC(=O)Nc2ccccc2)cc(OC)c1OC (stereo not drawn) | -14.1% and -9.09% |
| COc1cc(C(=O)NC2CCN(CC(=O)Nc3ccccc3)CC2)cc(OC)c1OC | -5.74% |
